Laboratory results reported in PubChem BioAssay (NCATS).
Results filed as inconclusive are left out. Values without a mark were called inactive. The call rests on the fitted dose curve; in most records, active means well fitted cell-killing curve with a large enough effect; inconclusive means small, poorly fitted or top-dose-only effect; inactive means flat fitted curve, though single readings scatter.

experiment: qHTS assay to identify small molecule inhibitors of chordoma cells - UCH-2 (AID 1259356); conditions: UCH-2 chordoma viability, CellTiter-Glo ATP luminescence, 48 h; series mostly up to 46.1 µM; activity change, negative = inhibition: at the top concentration
On the % scale 0 is the no-effect control and ±100 the full control effect.

Structure (SMILES)	activity change, negative = inhibition [%]
CC[C@@H](C)[C@H](N)C(=O)O	1.12
CN[C@H](CC(C)C)C(=O)N[C@H]1C(=O)N[C@@H](CC(N)=O)C(=O)N[C@H]2C(=O)N[C@H]3C(=O)N[C@H](C(=O)N[C@@H](C(=O)O)c4cc(O)cc(O)c4-c4cc3ccc4O)[C@H](O)c3ccc(c(Cl)c3)Oc3cc2cc(c3O[C@@H]2O[C@H](CO)[C@@H](O)[C@H](O)[C@H]2O[C@H]2C[C@](C)(N)C(O)[C@H](C)O2)Oc2ccc(cc2Cl)[C@H]1O (stereo not given in full)	10.5
O=C(O)[C@@H]1C[C@H](CP(=O)(O)O)CCN1	10.1
Cc1cc(O)c2c(c1)O[C@@]1(C)CC[C@H]3C(C)(C)CCCC34CO[C@@H]2[C@H]41 (stereo not given in full)	9.18
CC(C)[C@@H]1CC[C@@H](C)C[C@H]1OC(=O)c1ccccc1O	7.98
O=C(O)/C=C/c1ccccc1	-1.11
Cc1nc(NS(=O)(=O)c2ccc(N)cc2)nc(C)c1Br	5.21
C=O	11.1
CCOc1ccc(NC(=S)Nc2ccc(OCC)cc2)cc1	8.82
CC(=O)Nc1c(I)c(C(=O)O)c(I)c(N(C)C(C)=O)c1I	-2.86
